Screening results: PubChem BioAssay, National Center for Advancing Translational Sciences (NCATS)
HT1080 IDH1KD tx – toxicity to HT-1080 IDH1 knockdown cells (counter line); HT-1080 IDH1 knockdown viability, ATP luminescence, 48 h; hit rate 2% among 360,000; Potency, µM (titrated, usually from 46.1 µM), for the others: at the highest dose activity, negative = toxicity, usual class: cytotoxic; AID 686971;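 further: 0% = DMSO wells and -100% = cell-free medium wells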
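Knockdown cells (IDH1KD HT-1080) received compounds 2 h after plating at 750 cells/well and were kept 48 h at 37 °C in 5% FBS RPMI. A CellTiter-Glo luminescence read gave % activity for curve fitting.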
HT1080-NT tox – kills 2HG-producing HT-1080-NT fibrosarcoma cells; HT-1080-NT fibrosarcoma viability, CellTiter-Glo ATP luminescence, 48 h; Potency, µM (titrated, usually from 46.1 µM), without a hit: at the highest dose activity, negative = less viability, hits mostly cytotoxic; hit rate 1.6% among 360,000; AID 686970;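 further: NT is the 2HG producing partner of a matched IDH1 knockdown line; 0% = DMSO-treated cells and -100% = media-only wells without cells; nearly all actives have a fitted effect of over 55% in size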
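Viability of the 2HG-overproducing fibrosarcoma line after 48 hours of compound exposure at 37 degrees C was determined by luminescence with CellTiter-Glo, and concentration-effect curves were then fitted and categorized.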
MCF10A rerep – induces DNA re-replication in MCF 10a normal breast cells; hit rate 2.9% among 350,000; MCF 10A DNA re-replication, Hoechst nuclear intensity, 48 h; AID 624296; Potency, µM (series often up to 46.1 µM), for inactives: at the top dose activity, positive = re-replication, usual class: activators; further: % of control where 0% means no effect; nearly all actives have a fitted effect of over 50% in size
KB-V1 MDR tox – kills drug-selected multidrug resistant KB-V1 cells; Potency, µM (series often up to 46.1 µM), hits mostly cytotoxic; hit rate 3.4% among 400,000; KB-V1 MDR cells viability, CellTiter-Glo, 72 h; further: on the % scale 0 is the no-effect control and ±100 the full control effect; nearly all actives have a fitted effect of over 60% in size
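KB-V1 MDR subline cells in DMEM (phenol-red free, 10% FBS) exposed to compounds in qHTS concentration series for 72 h at 37 degrees C. Viability read by CellTiter-Glo luminescence; concentration-effect curves fitted after normalization and correction.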
KB-3-1 cytotox – KB-3-1 parental cell cytotoxicity. Potency, µM (highest dose often 46.1 µM), most hits filed as cytotoxic. KB-3-1 viability, CellTiter-Glo ATP luminescence, 72 h. hit rate 1.4% among 400,000. AID 1347075; further: on the % scale 0 is the no-effect control and ±100 the full control effect; nearly all actives have a fitted effect of over 60% in size
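Parental KB-3-1 adenocarcinoma cells in phenol-red-free DMEM with 10% FBS were pin-treated with compounds at several concentrations, incubated 72 h at 37 °C, and viability read by CellTiter-Glo luminescence; concentration-effect curves were fitted after normalization.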
SW480 rerep – DNA re-replication induction in SW480 cells. SW480 DNA re-replication, Hoechst DNA content imaging, 48 h. Potency, µM (doses to about 46.1 µM), for the others: at the top dose re-replication activation, hits mostly activators. hit rate 1.8% among 340,000. AID 624297; further: % of control where 0% means no effect; nearly all actives have a fitted effect of over 55% in size
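Treated cells incubate 48 hr (37 C, 5% CO2), are stained 40 min with Hoechst, and nuclear fluorescence is enumerated; a rise in nuclei with high DNA signal marks re-replication.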
* marks the source's active call; other numbers are inactive results; i = inactive; ? = inconclusive; . = no result given; [ ] = dose if it differs, or a comment. The list is not random: actives were taken first. Their share in the collection is about 8%. The call rests on the fitted dose curve; in most records, active means well fitted curve in the direction sought with a large enough effect; inconclusive means small, poorly fitted or top-dose-only effect, or another doubt; inactive means no such curve, though single readings can be large; an effect the other way counts as inactive or inconclusive. Potency means the concentration at half of the fitted maximal effect.

SMILES	HT1080 IDH1KD tx	HT1080-NT tox	MCF10A rerep	KB-V1 MDR tox	KB-3-1 cytotox	SW480 rerep
COc1ccc(CNC(=O)C2CCN(S(=O)(=O)N3CCC(C)CC3)CC2)c(OC)c1	-2%	5%	.	?	i	.
COc1ccc(C(C(=O)NC2CCCCC2)N(C(=O)Cc2c[nH]c3ccccc23)c2ccccc2C)cc1OC (configuration not stated)	-21%	-18%	10%	?	i	29%
CC1=CC(C)(C)n2c(O)c(N=N)c3c(C)c(C)cc1c32	-18%	-6%	23µM*	?	i	?
O=C(c1cccc(Cl)c1Cl)N(Cc1ccco1)Cc1cccs1	.	.	.	i	i	.
Cc1ccc(-n2nc(CC#N)c(C#N)c2N)cc1	9%	1%	-7%	i	i	-3%
Cc1c(/C=N/NC(=O)c2cccs2)c2ccccc2n1Cc1ccccc1Cl	-20%	-5%	16µM*	?	?	15µM*
Cc1ccc2c(Cl)c(C(=O)Nc3cccnc3)sc2c1	-30%	-15%	?	i	i	?
COc1cc(-c2cnc3c(NC=O)cc(-c4ccc(N5CCN(C)CC5)cc4)cn23)cc(OC)c1OC	?	-5%	.	?	?	.
O=C(N=C1SC2CS(=O)(=O)CC2N1Cc1ccccc1Cl)C1CCCO1 (configuration not stated)	3%	-4%	6%	i	i	11%
CC(C)c1ccc(CC(=O)N2CCC2(C)C(=O)Nc2ccc3c(c2)OCO3)cc1 (configuration not stated)	?	-11%	.	21µM*	?	.
N#Cc1ccccc1NC(=O)C1SC(=Nc2ccccc2)C(C(=O)Nc2ccc(Cl)cc2)=C1N (configuration not stated)	-5%	-22%	?	6.5µM*	5.2µM*	2%
CC(CSc1nnnn1-c1ccccc1)Cn1c(N2CCCC2)nc2c1c(=O)[nH]c(=O)n2C (configuration not stated)	0%	9%	-62%	2.3µM*	i	-49%
CCC(=O)N(CCC(c1ccco1)c1ccccc1OC)Cc1cccs1 (configuration not stated)	-23%	-1%	?	?	i	-2%
O=C(CSc1nc(-c2ccccc2)c(-c2ccccc2)[nH]1)NCc1ccco1	?	?	15µM*	10µM*	?	12µM*
CCN(CCCNC(=O)C1CCC(=O)N1Cc1ccccc1Cl)c1cccc(C)c1 (configuration not stated)	-3%	-4%	3%	6.5µM*	i	3%
O=C(Nc1ccc(F)cc1F)c1ccc2c(O)c(S(=O)(=O)c3ccc(Cl)cc3)c(=O)[nH]c2c1	.	.	.	i	i	.
Cn1cc(Br)c(C(=O)NN2C(=O)C3C(C2=O)C2C=CC3C23CC3)n1 (configuration not stated)	0%	5%	0.73µM*	i	i	2%
O=C(N/N=C/c1ccc(O)c2ncccc12)c1cccc(Br)c1	18µM*	23µM*	18µM*	?	2.6µM*	?
Cc1ccc(NC(=O)CSc2nc(C)c(C)c(C)n2)cc1S(=O)(=O)N1CCOCC1	-1%	-9%	0%	?	i	3%
COc1ccc(-c2ccc3ncnc(NCc4nc(C)cs4)c3c2)cc1OC	.	.	.	?	i	.
COc1cccc(C(=O)Nc2nc(-c3ccc4c(c3)OCO4)cs2)c1	1%	-4%	16µM*	?	i	11%
COc1ccc(CN(Cc2ccccc2)C(=O)c2ccno2)cc1COc1ccc(NC(C)=O)cc1	7%	-1%	.	.	.	.
COc1cc(CN2CCN(c3cccc(C)c3C)CC2)cc(OC)c1O	0%	-12%	11%	18µM*	i	-6%
Cc1ccc(-c2cc(C(F)F)n3ncc(C(=O)N4CCc5ccccc54)c3n2)cc1	2.3µM*	2.9µM*	2.6µM*	5.8µM*	i	7.3µM*
Cc1cccc(C2=NN(c3ccccc3)[C@@H](C(=O)N3CCOC3=O)[C@@H]2c2ccc(F)cc2)c1	-18%	-9%	?	i	i	?
SMILES	HT1080 IDH1KD tx	HT1080-NT tox	MCF10A rerep	KB-V1 MDR tox	KB-3-1 cytotox	SW480 rerep
S=c1[nH]cc(Oc2ccc(Cl)cc2Cl)c(=S)[nH]1	-13%	-10%	16µM*	?	i	?
Cc1ccc(S(=O)(=O)N(C)C)cc1NC(=O)COc1ccccc1C(=O)Nc1ccccc1	2%	1%	16%	?	i	-5%
CCN(CC)CCNC(=O)C1CCN(C(=O)c2cnn(-c3ccccc3)c2-n2cccc2)CC1	.	.	.	i	i	.
CC(=O)c1ccc2c(c1)Cc1cc(C(C)=O)ccc1-2	1%	3%	-4%	?	i	-3%
C[C@H](CO)N1C[C@H](C)[C@@H](CN(C)Cc2cccnc2)Oc2cc(-c3cccnc3)ccc2S1(=O)=O	11%	4%	.	i	i	.
CSc1ncc(Cl)c(C(=O)Nc2ccc(S(=O)(=O)N3CCC(C)CC3)cc2)n1	.	.	.	i	?	.
CCOc1cc(-c2nnc(SCC(=O)Nc3ccc(F)c(F)c3)nc2-c2ccc(OC)c(OCC)c2)ccc1OC	.	.	.	i	i	.
Cc1nc(N2CCCCC2C)c2c(C)c(C(=O)Nc3cccc(C(F)(F)F)c3)sc2n1 (configuration not stated)	6%	4%	18µM*	?	i	27%
O=C(/C=C/c1ccccc1)Nc1ncn[nH]1	7.9µM*	11µM*	-6%	i	i	?
O=C(Nc1ccc(S(=O)(=O)N2CCCC2)cc1)Nc1ccc(F)cc1F	-25%	-2%	5%	i	i	-5%
CCc1ccc(NC(=O)C(CC)n2c(=O)c(-c3ccccc3NC(C)=O)nc3ccccc32)cc1 (configuration not stated)	.	.	.	i	i	.
CS(=O)(=O)N1CCc2cc(S(=O)(=O)Nc3ccc4c(c3)OCCO4)ccc21	-22%	?	4%	21µM*	?	-5%
CCOC(=O)C1=C(N)Oc2ccc3ccccc3c2C1c1ccc(O)cc1 (configuration not stated)	-17%	-6%	18µM*	i	i	1%
CCOc1ccc(NC(=O)CN(C)C(=O)c2ccc(COc3ccccc3)o2)cc1OCC	-5%	15%	-2%	i	i	-3%
O=C(NCC1CCN(c2ccc(S(=O)(=O)N3CCOCC3)cc2)CC1)Nc1ccccc1	-3%	-1%	?	i	i	0%
COc1ccccc1[C@@H]1C(c2cccc(C)c2)=NN(c2ccccc2)[C@H]1C(=O)N1CCOC1=O	-5%	6%	?	i	i	15µM*
Cc1cccc(NCc2ccc(O)c3ncccc23)c1	?	18µM*	?	i	23µM*	?
